Source: PubChem (National Center for Advancing Translational Sciences (NCATS))
Rows were chosen to be rich in hits. Some 18% of all compounds tested hit in one or more screens of this group.
DT40 TDP1 CPT – growth inhibition of DT40 Tdp1-/-;hTDP1 cells with camptothecin (screen for TDP1 inhibitors). chicken DT40 Tdp1-/-;hTDP1 cells + 20 nM CPT, ATP luminescence, 48 h. Potency, µM (titrated, usually from 46.2 µM), most hits filed as inhibitors. 12% of 420,000 active. AID 686979; further: nearly all actives have a fitted effect of over 55% in size
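Chicken DT40 Tdp1-/- cells stably complemented with human TDP1 were seeded at 400 cells/well in medium containing 20 nM camptothecin, exposed to pin-transferred compounds, and grown at 37 °C for at least 48 hr. Viability was read as ATP luminescence.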
TDP1 inh – inhibitors of human tyrosyl-DNA phosphodiesterase TDP1. AID 485290. recombinant TDP1, AlphaScreen DNA substrate cleavage. Potency, µM (series often up to 130 µM), hits mostly inhibitors. Q9NUW8. 0.28% of 350,000 active; further: nearly all actives have a fitted effect of over 40% in size
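Compounds were preincubated with Tdp1 (1 nM final) for 15 min at room temperature before substrate (15 nM final) started a 5 min reaction; beads (10 ug/ml final) were then added for 10 min before AlphaScreen detection.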
IL1B secr inh – blocks inflammasome-driven IL-1 beta release. THP-1 LPS/ATP IL-1B secretion, AlphaLISA, 16 h; active compounds read low. 4.7% of 360,000 active. activity change, % at 57.5 µM; in the data active means activity change below about -50%; inconclusive means mostly about -30% to -49%
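Secreted IL-1B measured by AlphaLISA bead assay after 16 h compound exposure of THP-1 cells; compounds (final up to 57.5 uM) added 1 h before LPS (250 ng/mL) and ATP (1.25 mM) stimulation; lower signal means less secretion.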
CtBP-E1A inh – CtBP/E1A binding inhibition | AlphaScreen GST-E1A/His-CtBP binding, 1536-well; active compounds read low | activity change, % (no concentration beside the values) | 0.49% of 340,000 active | AID 651724; in the data active means activity change below about -65%; inconclusive means mostly about -30% to -63%
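Protein mix (5X: 125 nM each GST-E1A, His-CtBP) was incubated with pinned compound 2 h at 37 deg C in dark, in 50 mM Tris pH 8.0 buffer with 300 mM NaCl. Glutathione donor and nickel acceptor beads followed; AlphaScreen signal read after 1 h.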
Six1-Eya2 inh – inhibitors of human Six1/Eya2 interaction. Q15475+O00167. AlphaScreen GST-Six1/His-Eya2 binding, biochemical; active compounds read low. activity change, % (test concentration not listed). 0.56% of 360,000 active. AID 651725; in the data active means activity change below about -65%; inconclusive means mostly about -30% to -63%
Target sequence (O00167 whole entry, looked up): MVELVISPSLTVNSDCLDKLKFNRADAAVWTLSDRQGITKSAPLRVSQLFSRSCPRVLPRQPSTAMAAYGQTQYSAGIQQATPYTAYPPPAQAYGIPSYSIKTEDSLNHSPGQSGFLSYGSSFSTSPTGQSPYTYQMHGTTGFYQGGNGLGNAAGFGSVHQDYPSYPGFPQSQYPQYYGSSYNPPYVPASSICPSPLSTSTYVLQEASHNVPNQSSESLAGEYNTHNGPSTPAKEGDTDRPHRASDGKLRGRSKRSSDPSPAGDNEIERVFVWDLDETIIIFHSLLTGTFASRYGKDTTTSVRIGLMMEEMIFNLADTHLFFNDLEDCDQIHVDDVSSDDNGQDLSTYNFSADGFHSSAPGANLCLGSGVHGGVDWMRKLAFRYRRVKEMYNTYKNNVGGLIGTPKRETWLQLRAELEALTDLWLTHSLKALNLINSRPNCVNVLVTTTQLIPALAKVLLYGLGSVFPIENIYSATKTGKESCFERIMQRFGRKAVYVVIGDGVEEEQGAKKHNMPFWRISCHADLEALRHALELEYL
Target sequence (Q15475 whole entry, looked up): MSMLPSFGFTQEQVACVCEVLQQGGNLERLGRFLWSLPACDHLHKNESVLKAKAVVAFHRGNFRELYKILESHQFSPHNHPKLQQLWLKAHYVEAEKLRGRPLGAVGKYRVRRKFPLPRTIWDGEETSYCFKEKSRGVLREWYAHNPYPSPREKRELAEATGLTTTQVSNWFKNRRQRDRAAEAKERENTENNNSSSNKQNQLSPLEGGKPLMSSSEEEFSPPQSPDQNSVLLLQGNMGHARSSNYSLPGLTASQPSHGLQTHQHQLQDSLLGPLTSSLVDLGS
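Homogeneous AlphaScreen proximity assay pairing GST-Six1 with His-tagged Eya2 (added as 5X mix: 250 nM and 500 nM) in 50 mM Tris pH 8.0, 300 mM NaCl, 1 mM TCEP. Glutathione donor and nickel acceptor beads; 1 h, 37 °C, dark.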
DT40 TDP1 no CPT – qHTS for Inhibitors of human tyrosyl-DNA phosphodiesterase 1 (TDP1): qHTS in cells in absence of CPT; DT40 Tdp1-/- hTDP1 cells, no CPT, ATP luminescence, 48 h; Potency, µM (titrated, usually from 46.2 µM), hits mostly inhibitors; 15% of 420,000 active; AID 686978, 2013; further: nearly all actives have a fitted effect of over 55% in size
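Growth kinetics read by CellTiter-Glo luminescence after ≥48 hr at 37 °C. Cells: DT40 Tdp1-/- stably carrying human TDP1, 400 per well, compound exposure in the absence of CPT (DMSO vehicle).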
Hits are given with their value; – = inactive; ? = inconclusive; · = no result given; [ ] = remark or other dose. Unless noted, the call rests on the fitted dose curve; in most records, active means well fitted curve in the direction sought with a large enough effect; inconclusive means small, poorly fitted or top-dose-only effect, or another doubt; inactive means no such curve, though single readings can be large; an effect the other way counts as inactive or inconclusive.

SMILES	DT40 TDP1 CPT	TDP1 inh	IL1B secr inh	CtBP-E1A inh	Six1-Eya2 inh	DT40 TDP1 no CPT
COc1ccc(NC(=O)COC(=O)c2ccc3c(c2)OCCO3)cc1	?	·	–	–	–	?
CCOC(=O)C1CCCN(C(c2ccccn2)c2c(C)[nH]c3ccccc23)C1 (stereo not drawn)	–	–	–	–	–	–
CCCc1n(CC(O)COCc2ccccc2)c2ccccc2[n+]1C (stereo not drawn)	23µM	–	–	–	–	23µM
O=C(CCCCCNC(=O)c1ccccc1)N/N=C/c1ccccc1O	–	–	–	?	–	–
O=C(NCCN1C(=O)S/C(=C\c2ccc(Cl)cc2)C1=O)c1ccc(F)c(S(=O)(=O)N2CCOCC2)c1	6.5µM	–	–	–	–	5.8µM
Cc1ccccc1-c1cc2nc(NCc3ccccc3)n(C)c(=O)c2s1	9.2µM	·	–	–	–	?
CCOc1ccc(-c2[nH]ncc2-c2ccc(OC)c(OC)c2)c(O)c1	3.7µM	–	–	–	–	3.7µM
CN(Cc1cc(Cl)cc(Cl)c1)CC(C(=O)c1ccccc1)c1ccccc1 (stereo not drawn)	6.5µM	·	-79	–	–	7.3µM
O=C(NCCN1CCOCC1)c1ccc2c(c1)N(Cc1ccc(F)cc1)C(=O)CS2	–	–	–	–	–	–
O=C1[C@@H]2[C@H]3CC[C@H](C3)[C@@H]2C(=O)N1O	–	·	–	–	–	–
CCOc1ccc(NC(=O)Cn2cc(C(=O)CC)c3ccccc32)cc1	13µM	·	–	·	–	25.9µM
COc1ccc(NS(=O)(=O)c2ccc3oc(SC(C)C(N)=O)nc3c2)cc1 (stereo not drawn)	16µM	–	–	–	–	12µM
O=C(C1CCCN(S(=O)(=O)c2cnc[nH]2)C1)N1CCN(c2ccc(Cl)cc2)CC1 (stereo not drawn)	13µM	–	–	–	–	18µM
COc1cc2ccccc2cc1C(=O)N1CCCCC1	–	–[0.505 µM]	–	–	–	–
COC(=O)c1ccccc1SCC(=O)Nc1ccc(N2CCOCC2)cc1	–	–	–	–	–	–
